# Screening results: PubChem BioAssay, several laboratories
# Most compounds without a hit are left out; they make up all but 2% or so of the library.
# BJeLR viability = MLPCN primary cell-based screen for lethality selective to Ras in HRASV12 cells. BJeLR (HRASV12) viability, CellTiter-Glo ATP luminescence, 48 h. AID 1554, 2009. inhibition, % (concentration not given with the values). actives 0.17% (n = 300,000); in the data active means inhibition above about 50%; inconclusive means no clear call, values can overlap the other calls
# Y pestis TopoI = Yersinia pestis topoisomerase I inhibitors, primary screen, biochemical, cleavage product accumulation, plate reader, single point. DNA topoisomerase I (Yersinia pestis CO92). Y. pestis Topo-I cleavage product accumulation. activity, % at 10 µM. actives 0.064% (n = 360,000). AID 504884, 2011; in the data active means activity above about 50%, passing the limit was not always enough; inconclusive means no clear call, values can overlap the other calls
# PfHsp40 yeast = rescue of yeast from PfHsp40 toxicity, primary screen, S. cerevisiae, ATP luminescence; actives 0.68% (n = 340,000); AID 504582, 2011; growth rescue, % at 12.5 µM; S. cerevisiae expressing PfHsp40, growth rescue; in the data active means growth rescue above about 28%, passing the limit was not always enough; inconclusive means no clear call, values can overlap the other calls;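 further: yeast W303a lacking pdr1 and pdr3 grown in galactose medium; growth measured after three days at 30 °C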
# CCHF vOTU inh-1 = CCHFV vOTU protease inhibitors, primary screen, biochemical, Pep-AMC substrate, fluorescence | Crimean-Congo hemorrhagic fever virus L polyprotein viral ovarian tumor (vOTU) protease … | inhibition, % at 11.5 µM | actives 0.55% (n = 370,000) | AID 651958, 2012; further: 0% = vehicle wells with enzyme and 100% = no enzyme wells
# PrP 5UTR inh = inhibition of PrP 5' UTR reporter expression; cell-based PrP 5' UTR mRNA reporter, plate reader; actives 0.35% (n = 340,000); inhibition, % (test concentration not listed); in the data active means inhibition above about 52%; further: 0 = median of the neutral control wells
# PrPC TRFRET = inhibitors of human cell surface prion protein PrPC, primary screen, cell-based, TR-FRET. Major prion protein (Homo sapiens), P04156. TR-FRET read-out. inhibition, % at 13.8 µM. actives 0.43% (n = 370,000). AID 720596, 2013; in the data active means inhibition above about 24%; further: 0% = median of the test wells and 100% = reference compound wells
# CCHF vOTU inh-2 = CCHFV vOTU protease inhibitors, confirmation, biochemical, Pep-AMC substrate, fluorescence | inhibition, % at 11.5 µM | actives 17% (n = 1,900) | Recombinant CCHFV vOTU | shares compounds with CCHF vOTU inh-1
# Numbers without * were called inactive; ? = inconclusive; · = no result shown. Unless noted, no stated cut-off is given here; in the data, active means inhibition above about 30%; inactive means the rest.
SMILES,BJeLR viability,Y pestis TopoI,PfHsp40 yeast,CCHF vOTU inh-1,PrP 5UTR inh,PrPC TRFRET,CCHF vOTU inh-2
CCCCOCCCNC(=O)C[C@H]1C[C@@]2(C(=O)OC)C(=C[C@H](C(C)(C)C)O[C@@H]2C)N(Cc2ccc(Cl)cc2Cl)C1=O,·,·,·,38.7*,·,-4.5,7.2
COc1ccc(S[C@]2(C(=O)N3CCN(C(C)=O)CC3)CC(=O)N[C@@H]2c2ccc(OC)cc2)cc1,·,·,·,-1.4,·,-1.9,·
CCCCCCCCN1C(=O)[C@@H](CC(=O)NCCCOC)C[C@@]2(C(=O)OC)C1=C[C@H](C(C)(C)C)O[C@@H]2C,·,·,·,36.3*,·,7.5,11.9
CC(C)=CCC[C@H](C)CC1Cc2[nH]c(=S)[nH]c(=O)c2C(c2ccc(F)cc2)O1 (stereo not given in full),·,·,·,-0.5,·,0.7,·
CCN(CC)C(=O)c1ccc2nc3ccccc3nc2c1,-6.6,-5.6,-2.1,-2.6,18.9,-45.9,·
O=C(OCc1cn(Cc2ccc(F)cc2F)nn1)N1CCOCC1,·,·,·,-3.8,·,-2.8,·
O=C1C=CC(=O)N1c1ccc(Nc2ccccc2)cc1,·,-3.0,235.8*,41.1*,-9.4,-6.7,-15.6
O=C(Nc1ccc(F)cc1)OCc1cn(Cc2ccccc2)nn1,·,·,·,-2.4,·,-1.3,·
Oc1ccc(Nc2ccccc2F)c2cccnc12,·,·,·,·,·,-37.8,·
COc1ccc2nc(NC(=O)CCN3C(=S)NC(C)(C)CC3C)sc2c1 (stereo not given),7.2,8.6,-0.6,36.2*,-26.4,0.3,-24.9
O=C(NCC1COCCO1)C1CCN(S(=O)(=O)c2cccc3ccccc23)CC1 (stereo not given),·,·,·,-1.7,·,-11.7,·
O=C(NCc1cccc(C(F)(F)F)c1)O[C@H]1CC[C@@]23CCCN2C(=O)CCC[C@H]3C1,·,·,·,·,·,-6.5,·
COc1ccc(-c2cc(=O)[nH][nH]2)cc1OC,-10.1,-10.0,-0.4,60.1*,-30.4,-6.5,-19.4
CC(=O)NC(=S)Nc1ccc(NC(=O)COc2ccc(C(C)C)cc2)cc1,-5.3,21.9,2.3,5.0,-25.7,8.8,·
CCS(=O)(=O)c1ccc2oc(Nc3ccc(C(C)(C)C)cc3)nc2c1,-4.9,-2.7,1.9,30.4*,-16.5,6.1,-8.7
CN(C)c1cccc(/C=C2\CC3(OC(=O)c4ccco4)CCCN2C3)c1 (stereo not given),·,·,·,-1.7,·,-9.6,·
CC(Nc1cccc2ccccc12)C(=O)N/N=C/c1ccccn1 (stereo not given),0.0,-12.4,-1.3,114.3*,-11.3,-15.4,-3.9
O=C(CCCSc1ccccc1)Nc1nc(-c2ccco2)c(-c2ccco2)s1,-5.5,-5.8,-0.8,17.7,-21.9,0.8,·
COC(=O)C[C@@H]1CC[C@@H]2[C@H](COc3ccc(NC(=O)Nc4c(C)noc4C)cc3C(=O)N2C)O1,·,·,·,-3.9,·,-5.0,·
Cc1cc(C(=O)CN2C(=O)NC3(CCCCC3)C2=O)c(C)n1C,3.6,11.0,-0.3,-2.2,-20.2,-5.8,·
O=C1c2ccccc2[C@@H]2C[C@@H](O)[C@H](Nc3cccc4ccccc34)CCN12,·,-2.8,-2.2,54.3*,-15.7,-14.7,-20.6
CC(=O)c1cc(-c2ccc3nonc3c2)c(=O)n2c1CCC2,·,·,·,4.3,·,-14.8,·
CCCCn1c(N)c(N(CC(C)C)C(=O)c2cccs2)c(=O)[nH]c1=O,-25.7,-1.0,0.2,38.9*,-10.3,3.4,-12.6
O=C(CN1C(=O)/C(=C/c2ccccc2)SC1=S)NNC(=O)c1ccccc1O,-1.2,-7.6,-0.7,-6.7,-15.7,-2.4,·
CC(C)C[C@@H](CN1CCC[C@@H]1CN1C(=S)NC[C@@H]1Cc1ccc(O)cc1)N1C[C@H](Cc2ccc(O)cc2)N(CC2CCCCCC2)C1=S,·,·,·,32.4*,·,3.1,-17.0
SMILES,BJeLR viability,Y pestis TopoI,PfHsp40 yeast,CCHF vOTU inh-1,PrP 5UTR inh,PrPC TRFRET,CCHF vOTU inh-2
O=C(Cc1ccc2cccnc2c1)c1ccc(O)cc1O,-8.4,8.3,0.1,48.1*,-32.9,0.4,-6.0
O=C1NC[C@@H](CCCCN2C[C@H](Cc3ccc(O)cc3)N(CCC3CCCCC3)C(=O)C2=O)N(CC2CCCCC2)C1=O,·,·,·,35.1*,·,5.2,-12.7
CC(C)=CCC[C@H](C)CC1Cc2[nH]c(=S)[nH]c(=O)c2C(c2ccc(Cl)cc2)O1 (stereo not given in full),·,·,·,30.1*,·,-4.2,-7.8
CC(C)n1nnnc1C1(C)CSCC(=O)N1Cc1cccc(F)c1 (stereo not given),·,·,·,-0.8,·,-1.5,·
C/C=C/c1ccccc1OCCCN1CCC(C(O)(c2ccccc2)c2ccccc2)CC1,·,·,·,18.3,·,-11.9,·
CC(C)CCN(C)C1CCN(C(=O)NCc2ccccc2)CC1,·,·,·,15.0,·,7.3,·
CCCCCCCCN1C(=O)[C@H](CC(=O)N2CCN(C(=O)c3ccco3)CC2)C[C@@]2(C(=O)OC)CC(C)(C)CC=C12,·,·,·,31.5*,·,-4.7,11.5
COC(=O)c1sc(N2C(=O)C(O)=C(C(=O)c3ccc(C)o3)C2c2ccc([N+](=O)[O-])cc2)nc1C (stereo not given),-5.5,25.5,-2.0,31.4*,5.0,-3.8,-1.4
CCO/C=C1/C(=O)N(C)C(=O)c2cc(OC)ccc21,3.7,3.5,-0.8,78.3*,-1.8,0.0,77.3*
O=C1OC(Nc2cc(Br)cc3cccnc23)c2ccccc21 (stereo not given),3.9,-0.9,2.5,111.4*,-27.8,-19.8,99.8*
OCC1OC(C(N=Nc2ccccc2)=NNc2ccccc2)C(O)C1O (stereo not given),·,·,·,30.8*,·,-18.0,-16.3
Cc1ccc(F)c(S(=O)(=O)NC(=O)C2(C)CCN2C(=O)C2(c3ccc(Cl)cc3)CC2)c1 (stereo not given),·,4.6,·,30.3*,·,-2.4,-9.3
O=C(CSc1ccc(-c2ccco2)nn1)NCc1ccc(Cl)cc1,3.8,10.5,-1.0,-7.0,-10.9,2.9,·
CS(=O)(=O)N(Cc1ccccc1)c1ccc(C(=O)NCC2CCCO2)cc1 (stereo not given),1.1,-7.9,-0.7,35.0*,-4.1,1.6,-6.0
COC(=O)[C@]1(C#N)CC(=O)N(C)[C@@H]1c1ccccc1,·,·,·,0.6,·,-0.3,·
CCOC(=O)N1CCN(C(=O)C[C@H]2C[C@@]3(C(=O)OC)C(=C[C@H](C(C)C)O[C@@H]3C3CC3)N(Cc3cccc4ccccc34)C2=O)CC1,·,·,·,18.7,·,-0.9,·
